Structures are written as SMILES. Unmarked numbers belong to inactive results. Results filed as inconclusive are left out. Calls of active or inactive are those of the source. Unless noted, calls follow the shape of the dose curve; as a rule, active = well fitted curve in the direction sought with a large enough effect in the repeat runs; inconclusive = weak or mixed curves; inactive = no such curve, though single readings can be large; an effect the other way counts as inactive or inconclusive.

Test [1] in a line: qHTS assay to identify small molecule agonists of the TGF-beta/Smad signaling pathway (AID 1346859; active = well fitted activation curve with a large enough effect in the signal ratio in the repeat runs, not every such curve was filed as active; the % refers to the signal ratio; also: series mostly up to about 77 µM). A digest of the protocol: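 Screening used HEK 293T SBE-bla cells at 4,000/well. Test agents: 5 hr, 37 C. Detection: FRET substrate, 2 hr RT, then excitation 405 nm with emissions at 460 and 530 nm.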
In general terms: In qHTS, concentration-response curves come from the screen itself.

Test [2] concerns the target Thyrotropin-releasing hormone receptor (Homo sapiens) (UniProt P34981). The test is described as follows: qHTS assay to identify small molecule antagonists of the thyrotropin-releasing hormone receptor (TRHR) signaling pathway (AID 1346877; active = well fitted inhibition curve with a large enough effect in the repeat runs, not every such curve was filed as active; also: series mostly up to about 51 µM). A digest of the protocol: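 Human TRHR in HEK293 cells; inhibition of the intracellular calcium rise triggered by 1 nM TRH was followed by fluorescence over 3 min. Compounds were run at 15 concentrations, three replicates each.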

Test [3] has the same target. The test is described as follows: qHTS assay to identify small molecule agonists of the thyrotropin-releasing hormone receptor (TRHR) signaling pathway (AID 1346891; calls by dose curve; also: series mostly up to about 58 µM). In a few lines:
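Readout was intracellular calcium fluorescence in TRHR-Hek293 cells. Cells were incubated 18 h, dye-loaded 2 h at 37 °C, and treated with compound in agonist mode.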

Test [4] in a line: Human pregnane X receptor (PXR) small molecule agonists, qHTS cell viability counter screen (AID 1346977). Also: nearly all actives have a fitted effect of over 50% in size. In a few lines: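 In each well, the PXR reporter HepG2 line was checked for viability: CellTiter-Fluor reagent added 23hr post-dosing, fluorescence read after 1hr incubation at 37C.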
Test [5] in a line: Caspase-3/7 induction in HepG2 cells by small molecules, qHTS assay (AID 1346978). Also: nearly all actives have a fitted effect of over 15% in size. A digest of the protocol:
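Caspase-3/7 induction was measured by Caspase-Glo 3/7 luminescence (30 min, room temperature) after a 17 hr compound exposure of wild-type HepG2 cells seeded at 2,000 per well and pre-incubated 5 hr.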

Test [6] can be described thus: Caspase-3/7 induction in CHO-K1 cells by small molecules, qHTS cell viability counter screen (AID 1346979). Also: nearly all actives have a fitted effect of over 35% in size. In a few lines:
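Following a 5hr settling period, CHO-K1 cells at 1,500 per well received DMSO-dissolved compounds. Cell viability was quantified 16hr later by CellTiter-Fluor fluorescence, measured after 1hr with reagent at 37C.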

Test [7] is described as follows: Caspase-3/7 induction in CHO-K1 cells by small molecules, qHTS assay (AID 1346980). Also: nearly all actives have a fitted effect of over 15% in size. In a few lines: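 Luminescent Caspase-Glo 3/7 read (30min, room temperature) quantified apoptosis induction. Cells were wild-type CHO-K1, treated with compound for 17hr at 37 C and 5% CO2.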
The nature of test [8]: Caspase-3/7 induction in HepG2 cells by small molecules, qHTS cell viability counter screen (AID 1346981). Also: series mostly up to about 92 µM; nearly all actives have a fitted effect of over 30% in size. A digest of the protocol:
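The parent HepG2 line is plated at 2,000 cells per well and rested 5 hr before compound pinning from DMSO stocks. Following a 16-hr treatment at 37 C, a fluorogenic live-cell substrate (CellTiter-Fluor) reports viability after 1 hr.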

Test [9] addresses Nuclear receptor subfamily 1 group I member 2 (Homo sapiens) (UniProt O75469). The test is described as follows: Human pregnane X receptor (PXR) small molecule agonists, qHTS assay (AID 1346982). Also: nearly all actives have a fitted effect of over 35% in size. Also: potency is read from the fitted curve at half-maximal effect. A digest of the protocol:
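After plating in 5% charcoal-stripped FBS and a 5 hr rest, PXR-Luc HepG2 cells received compounds in DMSO. Following 24 hr at 37 C, ONE-Glo was added and light output read.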

In test [10] the target is Cytochrome P450 2D6 (Homo sapiens) (UniProt P10635). The test is described as follows: Cytochrome P450 Family 2 Subfamily D Member 6 (CYP2D6) small molecule antagonists: luciferase reporter qHTS assay (AID 1671196). Also: series mostly up to about 120 µM; nearly all actives have a fitted effect of over 50% in size. In a few lines:
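Quantitative HTS of Tox21 chemicals against CYP2D6 using a luminescent proluciferin substrate. After NADPH addition, 1 h room-temperature reaction; luminescence recorded 20 min post detection reagent.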

For test [11], the target named is Cytochrome P450 2C19 (Homo sapiens) (UniProt P33261). The test is described as follows: Cytochrome P450 Family 2 Subfamily C Member 19 (CYP2C19) small molecule antagonists: luciferase reporter qHTS assay (AID 1671197). Also: nearly all actives have a fitted effect of over 65% in size. Also: potency is read from the fitted curve at half-maximal effect. In a few lines: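 Light output is proportional to CYP2C19 activity: proluciferin substrate is converted to luciferin, then detected by a luciferin detection reagent that also stops the 1 h, 37C NADPH-driven reaction. Ketoconazole serves as positive control.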
For orientation: A reporter such as luciferase makes a cellular process visible.

Test [12] has as its target Cytochrome P450 2C9 (Homo sapiens) (UniProt P11712). The test is described as follows: Cytochrome P450 Family 2 Subfamily C Member 9 (CYP2C9) small molecule antagonists: luciferase reporter qHTS assay (AID 1671198). Also: nearly all actives have a fitted effect of over 50% in size. Also: potency is read from the fitted curve at half-maximal effect. A digest of the protocol: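 Enzyme-substrate mix preincubated with compound 10 min at room temperature; reaction started with NADPH regeneration solution, 1 h 37C. Luminescent luciferin product read after 20 min detection reagent.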

For test [13], the target named is Cytochrome P450 1A2 (Homo sapiens) (UniProt P05177). The test is described as follows: Cytochrome P450 Family 1 Subfamily A Member 2 (CYP1A2) small molecule antagonists: luciferase reporter qHTS assay (AID 1671199). Also: series mostly up to about 120 µM; nearly all actives have a fitted effect of over 50% in size. In a few lines:
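Quantitative high-throughput format using the P450-Glo CYP1A2 system. Reaction initiated by NADPH regeneration solution, 1 h at room temperature, then stopped with detection reagent; luminescence measured 20 min later.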

The target of test [14] is Voltage-gated inwardly rectifying potassium channel KCNH2 (Homo sapiens) (UniProt Q12809). The test is described as follows: Human Ether-a-go-go-Related Gene (hERG) channel small molecule antagonists: fluorescence cell-based qHTS assay (AID 1671200). A digest of the protocol: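 In this thallium-flux screen, overnight-cultured U2OS cells bearing the channel are dye-loaded in darkness for an hour, rested 10 min at room temperature, and then monitored kinetically at 480/540 nm for two minutes post-stimulus.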
Background: The hERG channel carries a current that helps repolarise heart muscle cells.

In test [15] the target is Cytochrome P450 3A4 (Homo sapiens) (UniProt P08684). The test is described as follows: Cytochrome P450 Family 3 Subfamily A Member 4 (CYP3A4) small molecule antagonists: luciferase reporter qHTS assay (AID 1671201). Also: nearly all actives have a fitted effect of over 50% in size. Also: potency is read from the fitted curve at half-maximal effect. A digest of the protocol:
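CYP3A4 activity was followed with a P450-Glo proluciferin substrate. Test compounds in DMSO were preincubated 10 min; NADPH regeneration then ran 1 h, and light output was read 20 min after detection reagent.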

Sequence of Cytochrome P450 2C19 (Homo sapiens) (P33261 whole entry, looked up): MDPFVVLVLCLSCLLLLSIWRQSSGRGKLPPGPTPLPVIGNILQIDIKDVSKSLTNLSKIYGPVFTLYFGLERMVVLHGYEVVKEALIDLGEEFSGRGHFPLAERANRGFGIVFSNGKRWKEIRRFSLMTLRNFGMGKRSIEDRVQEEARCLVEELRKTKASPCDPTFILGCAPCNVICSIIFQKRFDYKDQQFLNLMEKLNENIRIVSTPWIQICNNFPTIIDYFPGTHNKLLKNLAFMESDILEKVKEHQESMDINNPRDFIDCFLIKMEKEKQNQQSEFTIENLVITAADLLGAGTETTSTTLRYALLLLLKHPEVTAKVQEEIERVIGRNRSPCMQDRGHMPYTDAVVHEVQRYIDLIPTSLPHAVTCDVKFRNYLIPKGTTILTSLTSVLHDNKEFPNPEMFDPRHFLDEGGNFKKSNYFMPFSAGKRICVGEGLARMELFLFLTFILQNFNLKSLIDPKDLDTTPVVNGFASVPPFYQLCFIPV
Sequence of Cytochrome P450 1A2 (Homo sapiens) (P05177 whole entry, looked up): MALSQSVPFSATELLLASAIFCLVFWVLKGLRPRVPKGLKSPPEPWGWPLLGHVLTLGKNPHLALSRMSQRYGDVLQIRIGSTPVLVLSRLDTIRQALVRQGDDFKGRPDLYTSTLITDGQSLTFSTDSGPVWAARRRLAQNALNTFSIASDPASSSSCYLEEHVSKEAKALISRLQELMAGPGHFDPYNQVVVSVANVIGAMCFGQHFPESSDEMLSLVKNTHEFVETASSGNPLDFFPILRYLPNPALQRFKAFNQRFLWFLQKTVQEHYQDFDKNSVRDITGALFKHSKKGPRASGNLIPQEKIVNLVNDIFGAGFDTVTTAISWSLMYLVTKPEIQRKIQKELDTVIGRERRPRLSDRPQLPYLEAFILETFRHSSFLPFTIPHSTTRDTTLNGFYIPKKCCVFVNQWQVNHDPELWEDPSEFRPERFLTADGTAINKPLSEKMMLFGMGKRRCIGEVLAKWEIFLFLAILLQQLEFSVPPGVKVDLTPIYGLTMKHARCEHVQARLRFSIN
Sequence of Nuclear receptor subfamily 1 group I member 2 (Homo sapiens) (O75469 whole entry, looked up): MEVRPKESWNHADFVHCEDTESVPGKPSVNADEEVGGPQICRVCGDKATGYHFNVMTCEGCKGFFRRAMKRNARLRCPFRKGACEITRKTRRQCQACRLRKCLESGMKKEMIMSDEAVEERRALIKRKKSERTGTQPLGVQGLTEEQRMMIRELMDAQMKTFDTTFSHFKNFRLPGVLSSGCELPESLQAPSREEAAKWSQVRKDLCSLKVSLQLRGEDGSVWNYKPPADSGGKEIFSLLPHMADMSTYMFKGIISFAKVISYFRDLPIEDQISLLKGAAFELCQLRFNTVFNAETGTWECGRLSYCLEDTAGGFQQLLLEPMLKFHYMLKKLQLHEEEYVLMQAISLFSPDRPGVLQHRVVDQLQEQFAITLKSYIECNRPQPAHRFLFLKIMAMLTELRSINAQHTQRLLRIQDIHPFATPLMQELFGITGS
Sequence of Cytochrome P450 3A4 (Homo sapiens) (P08684 whole entry, looked up): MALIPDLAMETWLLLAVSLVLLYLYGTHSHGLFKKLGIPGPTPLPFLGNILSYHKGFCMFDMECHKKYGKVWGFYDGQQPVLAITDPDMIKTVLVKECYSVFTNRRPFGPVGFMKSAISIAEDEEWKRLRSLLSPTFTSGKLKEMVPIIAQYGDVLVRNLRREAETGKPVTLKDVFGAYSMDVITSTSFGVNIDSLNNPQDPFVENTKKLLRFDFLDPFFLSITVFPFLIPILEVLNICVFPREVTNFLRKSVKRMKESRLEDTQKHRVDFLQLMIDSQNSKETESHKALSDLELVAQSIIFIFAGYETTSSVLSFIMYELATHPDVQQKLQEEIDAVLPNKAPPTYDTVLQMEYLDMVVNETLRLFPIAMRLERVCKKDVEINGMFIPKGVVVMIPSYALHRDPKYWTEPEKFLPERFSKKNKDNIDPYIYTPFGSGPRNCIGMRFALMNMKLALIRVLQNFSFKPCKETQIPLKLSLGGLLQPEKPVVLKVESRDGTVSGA
Sequence of Thyrotropin-releasing hormone receptor (Homo sapiens) (P34981 whole entry, looked up): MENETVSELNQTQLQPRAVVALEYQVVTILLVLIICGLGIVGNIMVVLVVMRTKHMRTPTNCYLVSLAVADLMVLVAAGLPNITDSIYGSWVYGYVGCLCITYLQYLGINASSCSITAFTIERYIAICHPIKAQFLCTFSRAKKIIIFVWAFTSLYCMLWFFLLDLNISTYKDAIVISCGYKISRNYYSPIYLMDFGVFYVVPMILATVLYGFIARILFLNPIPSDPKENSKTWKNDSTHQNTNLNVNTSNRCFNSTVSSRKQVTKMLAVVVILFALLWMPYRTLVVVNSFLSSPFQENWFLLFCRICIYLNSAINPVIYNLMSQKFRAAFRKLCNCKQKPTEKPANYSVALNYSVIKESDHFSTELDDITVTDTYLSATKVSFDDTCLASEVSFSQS
Sequence of Voltage-gated inwardly rectifying potassium channel KCNH2 (Homo sapiens) (Q12809 whole entry, looked up): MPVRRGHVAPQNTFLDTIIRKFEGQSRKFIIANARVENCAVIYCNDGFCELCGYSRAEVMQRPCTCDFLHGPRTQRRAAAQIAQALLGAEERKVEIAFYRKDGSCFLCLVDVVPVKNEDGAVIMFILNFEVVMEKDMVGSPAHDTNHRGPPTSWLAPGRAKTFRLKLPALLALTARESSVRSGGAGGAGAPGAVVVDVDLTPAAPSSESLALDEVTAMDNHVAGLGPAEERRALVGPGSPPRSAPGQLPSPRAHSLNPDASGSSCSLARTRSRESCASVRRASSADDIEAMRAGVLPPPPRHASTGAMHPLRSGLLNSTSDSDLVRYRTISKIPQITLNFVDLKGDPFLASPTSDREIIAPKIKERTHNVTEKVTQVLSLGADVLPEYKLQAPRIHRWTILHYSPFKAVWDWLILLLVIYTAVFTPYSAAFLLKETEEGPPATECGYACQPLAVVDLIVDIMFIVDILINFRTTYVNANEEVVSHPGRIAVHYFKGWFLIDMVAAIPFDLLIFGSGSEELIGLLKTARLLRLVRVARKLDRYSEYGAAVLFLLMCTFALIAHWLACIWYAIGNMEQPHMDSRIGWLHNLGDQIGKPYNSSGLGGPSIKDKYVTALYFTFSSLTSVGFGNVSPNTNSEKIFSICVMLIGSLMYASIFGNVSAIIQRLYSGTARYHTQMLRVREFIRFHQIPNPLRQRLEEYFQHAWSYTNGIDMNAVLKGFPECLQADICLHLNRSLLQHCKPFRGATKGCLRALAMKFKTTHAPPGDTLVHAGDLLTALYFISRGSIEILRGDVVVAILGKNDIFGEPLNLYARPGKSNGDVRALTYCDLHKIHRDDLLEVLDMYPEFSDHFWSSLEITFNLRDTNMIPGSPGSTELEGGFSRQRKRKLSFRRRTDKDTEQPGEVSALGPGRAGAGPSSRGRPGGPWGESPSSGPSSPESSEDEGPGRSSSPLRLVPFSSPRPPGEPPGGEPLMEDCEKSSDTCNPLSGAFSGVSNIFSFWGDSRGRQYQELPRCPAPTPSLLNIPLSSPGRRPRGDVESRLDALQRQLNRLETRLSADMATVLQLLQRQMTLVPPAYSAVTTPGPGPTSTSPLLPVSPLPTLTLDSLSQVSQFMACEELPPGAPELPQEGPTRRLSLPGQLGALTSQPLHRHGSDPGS
Sequence of Cytochrome P450 2C9 (Homo sapiens) (P11712 whole entry, looked up): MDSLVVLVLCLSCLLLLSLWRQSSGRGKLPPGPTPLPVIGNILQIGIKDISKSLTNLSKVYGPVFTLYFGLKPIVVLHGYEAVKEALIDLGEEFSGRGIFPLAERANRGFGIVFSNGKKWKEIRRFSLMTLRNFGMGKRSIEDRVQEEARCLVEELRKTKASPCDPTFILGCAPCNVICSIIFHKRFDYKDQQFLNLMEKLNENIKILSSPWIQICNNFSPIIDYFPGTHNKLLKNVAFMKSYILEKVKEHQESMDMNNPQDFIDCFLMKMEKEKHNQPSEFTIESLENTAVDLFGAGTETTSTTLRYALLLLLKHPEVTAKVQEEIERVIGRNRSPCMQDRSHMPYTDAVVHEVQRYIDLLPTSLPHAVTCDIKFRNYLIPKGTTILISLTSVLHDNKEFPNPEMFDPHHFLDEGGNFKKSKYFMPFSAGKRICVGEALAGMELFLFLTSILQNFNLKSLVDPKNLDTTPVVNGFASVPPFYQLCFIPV
Sequence of Cytochrome P450 2D6 (Homo sapiens) (P10635 whole entry, looked up): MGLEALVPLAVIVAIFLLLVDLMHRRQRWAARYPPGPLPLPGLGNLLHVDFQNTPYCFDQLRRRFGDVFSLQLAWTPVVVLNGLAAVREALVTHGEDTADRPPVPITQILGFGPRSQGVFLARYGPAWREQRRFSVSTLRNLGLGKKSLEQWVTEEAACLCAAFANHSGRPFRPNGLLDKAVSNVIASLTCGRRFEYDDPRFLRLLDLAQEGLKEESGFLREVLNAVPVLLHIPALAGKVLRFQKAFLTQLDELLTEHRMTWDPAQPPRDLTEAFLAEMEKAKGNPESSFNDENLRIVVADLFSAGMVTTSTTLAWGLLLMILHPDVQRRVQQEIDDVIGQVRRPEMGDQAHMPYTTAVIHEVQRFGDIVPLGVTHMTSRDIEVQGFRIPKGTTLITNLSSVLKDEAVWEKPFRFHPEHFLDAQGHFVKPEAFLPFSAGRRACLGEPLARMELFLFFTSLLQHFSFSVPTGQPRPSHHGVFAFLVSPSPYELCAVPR

In the case of `CCCCCCCCCCCCCCBr`, the molecule was classed as inactive in [1], in [2], in [4], in test [5], in test [7] and in test [8]. Moreover, the Potency entry in [3], in test [6], in test [9], in [10], in [11] and in [12] was “inactive” in each case. Moreover, the Potency result in [13], in test [14] and in [15] was “inactive” throughout.

As to `CCCCC(O)/C=C(C)/C=C/C=C/C(=O)N1CCCC1=O` (stereo not given), the outcome in [1], in test [2], in [4], in test [5], in test [7] and in test [8] was inactive. Besides, the Potency entry in test [3], in [6], in test [9], in test [10], in test [11] and in test [12] was “inactive” in each case. Moreover, the Potency entry in [13] and in [14] was “inactive” each time.

For the molecule `Cc1ccc(OC(=O)CC(C)C)cc1`, the call in test [1], in [2], in test [4], in test [5], in test [7] and in test [8] was inactive. The Potency result in test [3], in test [6], in [9], in test [10], in test [11] and in test [12] was “inactive” in each case. The Potency entry in [14] and in [15] was “inactive” each time.

Consider `CC(=O)O[C@@H]1CC2C3CCc4cc(OC(=O)c5ccccc5)ccc4C3CCC2(C)[C@H]1OC(C)=O` (stereo not given in full), for which the outcome in test [1], in test [2], in [4], in test [5], in test [7] and in [8] was inactive. Moreover, the Potency entry in [3], in test [6], in [9], in test [10], in test [11] and in test [13] was “inactive” in each case. Moreover, the Potency result in test [15] was “inactive”. In addition, in [12], the Potency was 11 µM (active).

Regarding `CC(C)(C)c1ccc(N)cc1`, the call in [1], in [2], in test [4], in [5], in [7] and in test [8] was inactive. In addition, the Potency result in [3], in test [6], in test [10], in test [11] and in test [13] was “inactive” in each case. The values for the Potency in test [9] and in test [15] were 68.6 µM (active) and 28.3 µM (active), respectively.

As to `CCOC(=O)CN1CCCC1=O`, the outcome in [1], in test [2], in test [4], in test [5], in test [7] and in test [8] was inactive. Moreover, the Potency entry in [3], in test [6], in [9], in test [10], in [11] and in test [12] was “inactive” throughout. The Potency result in test [13], in test [14] and in [15] was “inactive” throughout.

In the case of `C=CCON/C(CCC)=C1\C(=O)CC(C)(C)C(C(=O)OC)=C1O`, the outcome in [1], in [2], in test [4], in [5], in [7] and in test [8] was inactive. For the same molecule, the Potency result in test [3], in test [6], in test [9] and in test [10] was “inactive” throughout. The Potency was 78.7 µM (active) in test [11], 35.2 µM (active) in [12] and 35.2 µM (active) in test [15].

Consider `C/C(Cl)=C/CCl`, for which the molecule was classed as inactive in test [1], in [2], in test [4], in [5], in test [7] and in test [8]. For the same molecule, the Potency result in [3], in test [6], in test [9], in test [10], in test [12] and in test [13] was “inactive” in each case. Further, the Potency result in test [14] and in [15] was “inactive” throughout.

With `Cc1ccc(Br)cc1`, the molecule was called inactive in test [1], in test [2], in test [4], in test [5], in [7] and in [8]. In addition, the Potency entry in [3], in test [6], in test [9], in [10], in [12] and in test [13] was “inactive” throughout. The Potency entry in [15] was “inactive”.

Source of the values: PubChem BioAssay (Tox21).
